The values below come from the supplement of paper PMC12494721.

Common to all, as to conditions: incubation time: 27 h, anaerobic, 37 °C
The subject of assay [1] is Clostridium sporogenes DSM 1664. Put plainly: growth (OD595) fold change vs plate DMSO controls (fold change (ratio)); higher = more growth. In short, it runs like this:
(§1)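 Each value is the mean of 2 biological replicates, and fold changes above 1.5 were set to NA. The underlying readings were taken at 595 nm from shaken anaerobic mGAM cultures in 96-well plates after 27 h at 37 °C. They were blank-subtracted, corrected for compound background using 20 µM compound solutions in water, and converted to OD with a calibration factor of 5. Growth is the fold change relative to the median of the plate DMSO controls.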

Assay [2] relates to Escherichia coli IAI1. The description is as above. In outline: as §1
The test system of assay [3] is Klebsiella aerogenes DSM 30053. Described as above. In short, it runs like this: as §1
For assay [4], the system named is Ruminococcus gnavus DSM 108212. Described as above. In outline: as §1
For assay [5], the system named is Klebsiella aerogenes DSM 30053. Description: fold change of Histamine concentration vs plate DMSO controls (fold change (ratio)); higher = more amine produced, active = hit call of the paper (significant change in both replicates, either direction). In outline:
(§2)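 Amines were quantified by LC–triple-quadrupole MS in dynamic MRM mode against external calibration curves, with drift correction within each batch. The samples were whole anaerobic mGAM cultures of four gut bacterial strains, grown for 27 h at 37 °C in 80 µL wells and extracted with cold acetonitrile/methanol with 0.1% formic acid, then centrifuged. Values are reported as fold change over DMSO controls on the same plate. The mean of 2 biological replicates is given.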

In assay [6] the test system is Clostridium sporogenes DSM 1664. Description: fold change of Tryptamine concentration vs plate DMSO controls (fold change (ratio)); higher = more amine produced, active = hit call of the paper (significant change in both replicates, either direction). In short, it runs like this: as §2
Assay [7] relates to Ruminococcus gnavus DSM 108212. Described as above. In short, it runs like this:
as §2

In assay [8] the test system is Escherichia coli IAI1. Put plainly: fold change of Putrescine concentration vs plate DMSO controls (fold change (ratio)); higher = more amine produced, active = hit call of the paper (significant change in both replicates, either direction). In outline: as §2
Assay [9] has as its system Klebsiella aerogenes DSM 30053. The description is as above. In short, it runs like this:
as §2

For assay [10], the system named is Escherichia coli IAI1. Description: fold change of Cadaverine concentration vs plate DMSO controls (fold change (ratio)); higher = more amine produced, active = hit call of the paper (significant change in both replicates, either direction). In short, it runs like this: as §2
The test system of assay [11] is Klebsiella aerogenes DSM 30053. Described as above. In short, it runs like this: as §2
Assay [12] has as its system Ruminococcus gnavus DSM 108212. Description: fold change of 2-Phenylethylamine concentration vs plate DMSO controls (fold change (ratio)); higher = more amine produced, active = hit call of the paper (significant change in both replicates, either direction). In short, it runs like this: as §2

Structures are written as SMILES. Structures can show the parent of a compound that is named as a salt.

As to `Cc1c(OCC(F)(F)F)ccnc1C[S+]([O-])c1nc2ccccc2[nH]1` (centres undefined) [Lansoprazole] (20 µM), the growth turned out to be 1 in [1], 1.06 in the assay on Escherichia coli IAI1 [2], 1.01 in assay [3] and 1.02 in assay [4]. Also, the “fold change of Histamine concentration” value in assay [5] was 1.03 (inactive). For the same compound, the “fold change of Tryptamine concentration” value in assay [6] is 1.02 (inactive); in assay [7], 0.974 (inactive). Also, the “fold change of Putrescine concentration” value is 1.03 (inactive) in the assay on Escherichia coli IAI1 [8] and 1.01 (inactive) in [9]. Further, the figures for the “fold change of Cadaverine concentration” value (with Escherichia coli IAI1 [10]; in assay [11]) were 1.03 (inactive) and 1.01 (inactive), respectively. In addition, in [12], the “fold change of 2-Phenylethylamine concentration” value is 0.971 (inactive).
As for `CC(C)(C)NC[C@H](O)COc1cccc2c1CCCC2=O` [(-) Levobunolol hydrochloride] (20 µM), the growth in [1] is 0.999; in the assay on Escherichia coli IAI1 [2] it was 0.973; in [3] it was 0.98; in assay [4] it was 0.872. The “fold change of Histamine concentration” value in assay [5] is 1.06 (inactive). Besides, the “fold change of Tryptamine concentration” value in assay [6] was 1 (inactive); in assay [7] it was 0.916 (inactive). Also, the “fold change of Putrescine concentration” value with Escherichia coli IAI1 [8] was 1.04 (inactive); in assay [9], 1.03 (inactive). The “fold change of Cadaverine concentration” value with Escherichia coli IAI1 [10] was 0.996 (inactive); in assay [11], 1 (inactive). Further, the “fold change of 2-Phenylethylamine concentration” value in [12] is 0.866 (inactive).
On to `CN[C@@H]1[C@H](O[C@H]2[C@H](O[C@H]3[C@H](O)[C@@H](O)[C@H](NC(=N)N)[C@@H](O)[C@@H]3NC(=N)N)O[C@@H](C)[C@]2(O)CO)O[C@@H](CO)[C@H](O)[C@H]1O` [Dihydrostreptomycin sulfate] (20 µM), for which the growth in assay [1] was found to be 1.08; with Escherichia coli IAI1 [2] it was 0.98; in assay [3], 0.92; in assay [4], 0.933. Also, in assay [5], the “fold change of Histamine concentration” value is 0.704 (inactive). In addition, the figures for the “fold change of Tryptamine concentration” value in assay [6] and in assay [7] were 1.25 (inactive) and 0.984 (inactive), respectively. For the same compound, the “fold change of Putrescine concentration” value in the assay on Escherichia coli IAI1 [8] is 0.958 (inactive); in assay [9] it was 0.922 (inactive). Further, the figures for the “fold change of Cadaverine concentration” value (with Escherichia coli IAI1 [10]; in assay [11]) were 1.01 (inactive) and 0.993 (inactive), respectively. The “fold change of 2-Phenylethylamine concentration” value in assay [12] was 0.991 (inactive).
Regarding `CCN(Cc1ccncc1)C(=O)C(CO)c1ccccc1` (centres undefined) [Tropicamide] (20 µM), the growth in assay [1] turned out to be 0.93; with Escherichia coli IAI1 [2], 1.01; in [3], 1.04; in [4], 0.969. For the same compound, the “fold change of Histamine concentration” value in assay [5] is 0.947 (inactive). In addition, the “fold change of Tryptamine concentration” value was 1.06 (inactive) in [6] and 0.984 (inactive) in assay [7]. The “fold change of Putrescine concentration” value in the assay with Escherichia coli IAI1 [8] is 1.03 (inactive); in assay [9], 0.967 (inactive). In addition, the “fold change of Cadaverine concentration” value is 0.991 (inactive) in the assay with Escherichia coli IAI1 [10] and 1.03 (inactive) in assay [11]. The “fold change of 2-Phenylethylamine concentration” value in assay [12] was 0.959 (inactive).
As to `CCc1cccc2c3c([nH]c12)C(CC)(CC(=O)O)OCC3` (centres undefined) [Etodolac] (20 µM), the growth in [1] was found to be 1.08; in the assay on Escherichia coli IAI1 [2], 1.03; in assay [3], 1.1; in [4], 1.06. In addition, the “fold change of Histamine concentration” value in assay [5] was 1.06 (inactive). Further, the entries for the “fold change of Tryptamine concentration” value in [6] and in [7] were 0.981 (inactive) and 1.06 (inactive), respectively. Also, the “fold change of Putrescine concentration” value with Escherichia coli IAI1 [8] was 0.968 (inactive); in assay [9] it was 0.949 (inactive). Moreover, the entries for the “fold change of Cadaverine concentration” value (with Escherichia coli IAI1 [10]; in assay [11]) were 0.975 (inactive) and 0.991 (inactive), respectively. The “fold change of 2-Phenylethylamine concentration” value in [12] is 1.12 (inactive).
Turning to `OC(CCN1CCCCC1)(c1ccccc1)c1ccccc1` [Pridinol methanesulfonate salt] (20 µM), the growth was 1.18 in assay [1], 0.97 in the assay on Escherichia coli IAI1 [2], 0.996 in assay [3] and 1.02 in assay [4]. In assay [5], the “fold change of Histamine concentration” value was 1.05 (inactive). The “fold change of Tryptamine concentration” value in assay [6] is 1.03 (inactive); in [7], 1.05 (inactive). Also, the “fold change of Putrescine concentration” value in the assay with Escherichia coli IAI1 [8] is 1.21 (inactive); in assay [9], 0.996 (inactive). For the same compound, the “fold change of Cadaverine concentration” value in the assay with Escherichia coli IAI1 [10] is 0.368 (active); in assay [11] it was 0.997 (inactive). Also, the “fold change of 2-Phenylethylamine concentration” value in [12] is 1.04 (inactive).
In the case of `CC(CN1c2ccccc2Sc2ccccc21)N(C)C` (centres undefined) [Promethazine hydrochloride] (20 µM), the growth in assay [1] came out at 0.924; in the assay on Escherichia coli IAI1 [2], 0.819; in assay [3], 1.04; in [4], 0.948. Moreover, the “fold change of Histamine concentration” value in [5] was 0.964 (inactive). Besides, the “fold change of Tryptamine concentration” value in [6] is 0.997 (inactive); in [7], 1.01 (inactive). Further, the results for the “fold change of Putrescine concentration” value (in the assay on Escherichia coli IAI1 [8]; in assay [9]) were 0.858 (inactive) and 0.972 (inactive), respectively. The “fold change of Cadaverine concentration” value in the assay with Escherichia coli IAI1 [10] is 1.05 (inactive); in assay [11], 1.02 (inactive). Further, the “fold change of 2-Phenylethylamine concentration” value in [12] was 1.06 (inactive).
With `N[C@H](Cc1ccccc1)C(=O)O` [D-phenylalanine] (20 µM), the growth in assay [1] is 1.13; with Escherichia coli IAI1 [2] it was 1.02; in [3] it was 0.991; in assay [4], 0.917. Besides, the “fold change of Histamine concentration” value in [5] was 0.946 (inactive). Moreover, the “fold change of Tryptamine concentration” value in assay [6] was 1.1 (inactive); in [7] it was 0.973 (inactive). Also, the “fold change of Putrescine concentration” value in the assay with Escherichia coli IAI1 [8] is 1.06 (inactive); in assay [9] it was 1.02 (inactive). Besides, the “fold change of Cadaverine concentration” value with Escherichia coli IAI1 [10] was 0.961 (inactive); in [11], 1.01 (inactive). Besides, in assay [12], the “fold change of 2-Phenylethylamine concentration” value was 0.968 (inactive).
For `CC(=O)O[C@H]1C[C@@H]2CC[C@@H]3[C@H](CC[C@@]4(C)[C@H]3C[C@H]([N+]3(C)CCCCC3)[C@@H]4OC(C)=O)[C@@]2(C)C[C@@H]1N1CCCCC1` [Vecuronium bromide] (20 µM), the growth in assay [1] was 0.99; in the assay on Escherichia coli IAI1 [2], 0.99; in assay [3] it was 1.01; in [4], 0.872. Moreover, the “fold change of Histamine concentration” value in [5] is 1.04 (inactive). In addition, the “fold change of Tryptamine concentration” value was 1.01 (inactive) in assay [6] and 0.967 (inactive) in assay [7]. Besides, the “fold change of Putrescine concentration” value with Escherichia coli IAI1 [8] is 0.872 (inactive); in [9], 1 (inactive). Also, the “fold change of Cadaverine concentration” value (with Escherichia coli IAI1 [10]; in assay [11]) was 0.992 (inactive) each time. Further, in [12], the “fold change of 2-Phenylethylamine concentration” value is 1.03 (inactive).
With `CCOC(=O)c1c(N)sc2c1CCN(Cc1ccccc1)C2` [Tinoridine hydrochloride] (20 µM), the growth worked out at 1.15 in assay [1], 0.977 in the assay with Escherichia coli IAI1 [2], 0.967 in [3] and 1.14 in assay [4]. In assay [5], the “fold change of Histamine concentration” value is 1.03 (inactive). Besides, the “fold change of Tryptamine concentration” value is 0.982 (inactive) in assay [6] and 0.922 (inactive) in [7]. The “fold change of Putrescine concentration” value was 1.01 (inactive) with Escherichia coli IAI1 [8] and 1 (inactive) in assay [9]. Further, the “fold change of Cadaverine concentration” value in the assay on Escherichia coli IAI1 [10] was 0.954 (inactive); in [11], 0.976 (inactive). In addition, the “fold change of 2-Phenylethylamine concentration” value in [12] is 0.875 (inactive).
For `Clc1ccc(COC(Cn2ccnc2)c2ccc(Cl)cc2Cl)c(Cl)c1` (centres undefined) [Miconazole] (20 µM), the growth was 1.25 in assay [1], 1.18 in the assay on Escherichia coli IAI1 [2], 1.01 in assay [3] and 0.232 in assay [4]. For the same compound, the “fold change of Histamine concentration” value in assay [5] is 0.926 (inactive). The “fold change of Tryptamine concentration” value in assay [6] is 0.725 (active); in [7] it was 0.257 (active). In addition, the “fold change of Putrescine concentration” value in the assay on Escherichia coli IAI1 [8] is 1.2 (inactive); in assay [9] it was 0.99 (inactive). Also, the “fold change of Cadaverine concentration” value with Escherichia coli IAI1 [10] was 0.974 (inactive); in assay [11] it was 1.01 (inactive). Besides, the “fold change of 2-Phenylethylamine concentration” value in assay [12] was 0.277 (active).
As to `O=C(O)C1CSCN1` (centres undefined) [Timonacic] (20 µM), the growth is 0.827 in assay [1], 1.02 in the assay with Escherichia coli IAI1 [2], 1 in assay [3] and 0.956 in assay [4]. In [5], the “fold change of Histamine concentration” value is 0.992 (inactive). The “fold change of Tryptamine concentration” value was 1 (inactive) in assay [6] and 1.02 (inactive) in assay [7]. In addition, the “fold change of Putrescine concentration” value in the assay on Escherichia coli IAI1 [8] was 1.04 (inactive); in assay [9], 1.01 (inactive). The “fold change of Cadaverine concentration” value (in the assay with Escherichia coli IAI1 [10]; in [11]) was 1 (inactive) throughout. In addition, the “fold change of 2-Phenylethylamine concentration” value in assay [12] was 0.998 (inactive).
